# Records with an inconclusive call do not appear. Where a call stands in place of a potency, no number is given. Active and inactive are the calls of the source. The call rests on the fitted dose curve; in most records, active means well fitted inhibition curve with a large enough effect; inconclusive means small, poorly fitted or top-dose-only effect; inactive means flat fitted curve, though single readings scatter.
# What was measured:
# Assay in all cases: qHTS profiling for inhibitors of Plasmodium falciparum proliferation (AID 504749); further: nearly all actives have a fitted effect of over 60% in size
# Conditions in all cases: P. falciparum in erythrocytes, SYBR Green DNA, 72 h; series mostly up to 28.7 µM
# [1] = test system: CP286
# Method in brief: (§1)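 In a 72 h erythrocytic culture (37 C, humidified, 5% CO2) at 2.5% hematocrit and 0.3% starting parasitemia, compounds were tested; SYBR Green I in detergent lysis buffer stained parasite DNA overnight.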
# [2] = test system: CP291
# Method in brief: as §1
# [3] = test system: CP297
# Method in brief: as §1
# [4] = test system: CP305
# Method in brief: as §1
# [5] = test system: CP315
# Method in brief: as §1
# [6] = test system: CP325
# Method in brief: as §1
# [7] = test system: CP329
# Method in brief: as §1
# [8] = test system: CP335
# Method in brief: as §1
# [9] = test system: DFO2036
# Method in brief: as §1
# [10] = test system: DIV14
# Method in brief: as §1
# [11] = test system: DIV17
# Method in brief: as §1
# [12] = test system: DIV30
# Method in brief: as §1
# [13] = test system: Dd2
# Method in brief: as §1
# [14] = test system: ECU
# Method in brief: as §1
# [15] = test system: FAB9
# Method in brief: as §1
# [16] = test system: GB4
# Method in brief: as §1
# [17] = test system: HB3
# Method in brief: as §1
# [18] = test system: ICS
# Method in brief: as §1
# [19] = test system: JCK
# Method in brief: as §1
# [20] = test system: N140
# Method in brief: as §1
# Potency means the concentration at half of the fitted maximal effect.
Structure (SMILES),Potency [1],Potency [2],Potency [3],Potency [4],Potency [5],Potency [6],Potency [7],Potency [8],Potency [9],Potency [10],Potency [11],Potency [12],Potency [13],Potency [14],Potency [15],Potency [16],Potency [17],Potency [18],Potency [19],Potency [20]
CCCCCCCCCCCCCCCC(=O)O,inactive,inactive,inactive,inactive,inactive,inactive,inactive,inactive,inactive,inactive,inactive,inactive,inactive,inactive,inactive,inactive,inactive,inactive,inactive,inactive
Cc1cc(NS(=O)(=O)c2ccc(N)cc2)nc(C)n1,inactive,inactive,inactive,inactive,inactive,inactive,inactive,inactive,inactive,inactive,inactive,inactive,inactive,inactive,inactive,inactive,inactive,inactive,inactive,inactive
OC1C(O)C(O)C(O)C(O)C1O (stereo not given),inactive,inactive,inactive,inactive,inactive,inactive,inactive,inactive,inactive,inactive,inactive,inactive,inactive,inactive,inactive,inactive,inactive,inactive,inactive,inactive
CCCCCCCCCCCCCCCCO,inactive,inactive,inactive,inactive,inactive,inactive,inactive,inactive,inactive,inactive,inactive,inactive,inactive,inactive,inactive,inactive,inactive,inactive,inactive,inactive
NS(=O)(=O)c1ccc(Cl)c(S(N)(=O)=O)c1,inactive,inactive,inactive,inactive,inactive,inactive,inactive,inactive,inactive,inactive,inactive,inactive,inactive,inactive,inactive,inactive,inactive,inactive,inactive,inactive
CC(C)CCCC(C)N (stereo not given),inactive,inactive,inactive,inactive,inactive,inactive,inactive,inactive,inactive,inactive,inactive,inactive,inactive,inactive,inactive,inactive,inactive,inactive,inactive,inactive
FC1(F)C(F)(F)C(F)(F)C2(F)C(F)(F)C(F)(F)C(F)(F)C(F)(F)C2(F)C1(F)F (stereo not given),inactive,inactive,inactive,inactive,inactive,inactive,inactive,inactive,inactive,inactive,inactive,inactive,inactive,inactive,inactive,inactive,inactive,inactive,inactive,inactive
FC(F)(F)C(F)(F)C(F)(F)C(F)(F)C(F)(F)C(F)(F)C(F)(F)C(F)(F)Br,inactive,inactive,inactive,inactive,inactive,inactive,inactive,inactive,inactive,inactive,inactive,inactive,inactive,inactive,inactive,inactive,inactive,inactive,inactive,inactive
CCN1/C(=C/C=C/c2sc3ccccc3[n+]2CC)Sc2ccccc21,50.1 nM (active),379 nM (active),849 nM (active),190 nM (active),757 nM (active),601 nM (active),426 nM (active),107 nM (active),100 nM (active),478 nM (active),478 nM (active),675 nM (active),112 nM (active),224 nM (active),282 nM (active),301 nM (active),251 nM (active),100 nM (active),398 nM (active),251 nM (active)
CC1=C(C(=O)O)N2C(=O)[C@@H](NC(=O)[C@H](N)c3ccccc3)[C@H]2SC1,inactive,inactive,inactive,inactive,inactive,inactive,inactive,inactive,inactive,inactive,inactive,inactive,inactive,inactive,inactive,inactive,inactive,inactive,inactive,inactive
Cc1ccccc1OCC(O)CO (stereo not given),inactive,inactive,inactive,inactive,inactive,inactive,inactive,inactive,inactive,inactive,inactive,inactive,inactive,inactive,inactive,inactive,inactive,inactive,inactive,inactive
CCc1oc2ccccc2c1C(=O)c1cc(I)c(O)c(I)c1,inactive,inactive,inactive,inactive,inactive,inactive,inactive,inactive,inactive,inactive,inactive,inactive,inactive,inactive,inactive,inactive,inactive,inactive,inactive,inactive
COc1ccc(/C=N/NC(=O)c2ccncc2)cc1OC,inactive,inactive,inactive,inactive,inactive,inactive,inactive,inactive,inactive,inactive,inactive,inactive,inactive,inactive,inactive,inactive,inactive,inactive,inactive,inactive
N#CCC(=O)NN,inactive,inactive,inactive,inactive,inactive,inactive,inactive,inactive,inactive,inactive,inactive,inactive,inactive,inactive,inactive,inactive,inactive,inactive,inactive,inactive
O=C(O)CCNC(=O)c1ccccc1,inactive,inactive,inactive,inactive,inactive,inactive,inactive,inactive,inactive,inactive,inactive,inactive,inactive,inactive,inactive,inactive,inactive,inactive,inactive,inactive
CC(=O)Nc1ccc(OC(=O)c2ccccc2OC(C)=O)cc1,inactive,inactive,inactive,inactive,inactive,inactive,inactive,inactive,inactive,inactive,inactive,inactive,inactive,inactive,inactive,inactive,inactive,inactive,inactive,inactive
CCCCC(CC)COC(=O)/C=C/c1ccc(OC)cc1 (stereo not given),inactive,inactive,inactive,inactive,inactive,inactive,inactive,inactive,inactive,inactive,inactive,inactive,inactive,inactive,inactive,inactive,inactive,inactive,inactive,inactive
O=S(=O)(O)c1ccc(O)cc1,inactive,inactive,inactive,inactive,inactive,inactive,inactive,inactive,inactive,inactive,inactive,inactive,inactive,inactive,inactive,inactive,inactive,inactive,inactive,inactive
c1ccc(-c2nc[nH]c2-c2ccccc2)cc1,inactive,inactive,inactive,inactive,inactive,inactive,inactive,inactive,inactive,inactive,inactive,inactive,inactive,inactive,inactive,inactive,inactive,inactive,inactive,inactive
Cc1cc(C)cc(OCC2CNC(=O)O2)c1 (stereo not given),inactive,inactive,inactive,inactive,inactive,inactive,inactive,inactive,inactive,inactive,inactive,inactive,inactive,inactive,inactive,inactive,inactive,inactive,inactive,inactive
NC(=S)N/N=C/c1cccnc1,inactive,inactive,inactive,inactive,inactive,inactive,inactive,inactive,inactive,inactive,inactive,inactive,inactive,inactive,inactive,inactive,inactive,inactive,inactive,inactive
O=C(O)Cc1csc(-c2ccc(Cl)cc2)n1,inactive,inactive,inactive,inactive,inactive,inactive,inactive,inactive,inactive,inactive,inactive,inactive,inactive,inactive,inactive,inactive,inactive,inactive,inactive,inactive
O=C(Nc1ncc([N+](=O)[O-])s1)c1cccs1,inactive,inactive,inactive,inactive,inactive,inactive,inactive,inactive,inactive,inactive,inactive,inactive,inactive,inactive,inactive,inactive,inactive,inactive,inactive,inactive
NC(=O)c1ccccc1O,inactive,inactive,inactive,inactive,inactive,inactive,inactive,inactive,inactive,inactive,inactive,inactive,inactive,inactive,inactive,inactive,inactive,inactive,inactive,inactive
Nc1nc(-c2ccccc2)c(Br)c(=O)[nH]1,inactive,inactive,inactive,inactive,inactive,inactive,inactive,inactive,inactive,inactive,inactive,inactive,inactive,inactive,inactive,inactive,inactive,inactive,inactive,inactive
NC(=O)n1c(O)c(C(=O)c2cccs2)c2cc(Cl)ccc21,inactive,inactive,inactive,inactive,inactive,inactive,inactive,inactive,inactive,inactive,inactive,inactive,inactive,inactive,inactive,inactive,inactive,inactive,inactive,inactive
CCCCN=C(N)N=C(N)N,inactive,inactive,inactive,inactive,inactive,inactive,inactive,inactive,inactive,inactive,inactive,inactive,inactive,inactive,inactive,inactive,inactive,inactive,inactive,inactive
O=C(O)C(Cc1cc(I)c(O)c(I)c1)c1ccccc1 (stereo not given),inactive,inactive,inactive,inactive,inactive,inactive,inactive,inactive,inactive,inactive,inactive,inactive,inactive,inactive,inactive,inactive,inactive,inactive,inactive,inactive

# From PubChem BioAssay (NCATS)
